BAZ2B inh = blocks human BAZ2B. Potency, µM (doses to about 114 µM), for the others: at the top dose activity change, negative = inhibition, hits mostly inhibitors. AlphaScreen BAZ2B-H3K14Ac peptide displacement. AID 504333. actives 4.4% (n = 360,000); also: % is scaled to controls: 0 for no effect and ±100 for the full control effect; nearly all actives have a fitted effect of over 60% in size
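AlphaScreen displacement: compounds (up to 110uM) incubated 30 min at room temperature with a preformed 50 nM BAZ2B/50 nM biotinylated H3K14Ac peptide complex in PBS pH 7.4 with Tween-20. Donor and acceptor beads at 10 ug/mL final added, 20 min light-protected before reading.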
G9a inh = inhibitors of human histone lysine methyltransferase G9a; Q96KQ7; actives 8.8% (n = 350,000); G9a H3K9 monomethylation, AlphaScreen, 2 h; AID 504332; Potency, µM (series often up to 102 µM), for inactives: at the highest dose activity, negative = inhibition, hits mostly inhibitors; also: % is scaled to controls: 0 for no effect and ±100 for the full control effect; nearly all actives have a fitted effect of over 75% in size
Target sequence (Q96KQ7 913-1193 limits assumed): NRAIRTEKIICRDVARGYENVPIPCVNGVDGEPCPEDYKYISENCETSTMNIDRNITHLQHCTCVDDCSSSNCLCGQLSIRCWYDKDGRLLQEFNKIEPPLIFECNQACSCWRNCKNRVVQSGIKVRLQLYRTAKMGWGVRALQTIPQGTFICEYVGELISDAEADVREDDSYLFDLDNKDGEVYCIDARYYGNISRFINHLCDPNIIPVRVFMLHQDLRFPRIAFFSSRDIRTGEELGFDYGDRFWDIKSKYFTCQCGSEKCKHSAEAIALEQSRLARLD
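G9a (20 nM) was preincubated 15 min with compound, then reacted 2 h at room temperature with 500 nM biotin-H3K9 peptide and 20 µM SAM. Monomethyl-H3K9 detected by AlphaScreen using anti-H3K9me1 antibody.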
Sfp inh = Sfp phosphopantetheinyl transferase inhibition; Q9F4F7; Biochemical Sfp PPTase activity, qHTS; Potency, µM, for the others: largest response in the series, negative = inhibition, usual class: inhibitors; actives 3.5% (n = 310,000); AID 1490;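 also: the enzyme is Sfp with the accession as filed and its product quenches rhodamine fluorescence; 0% = enzyme reaction without inhibitor and -100% = no enzyme wells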
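After 15 min at room temperature with compound, 15 nM Sfp received 5 uM rhodamine-CoA plus 12.5 uM BHQ-2-ybbR (50 mM Hepes pH 7.6, 10 mM MgCl2). Rate came from the fluorescence difference over 30 min, ex 525/em 598 nm.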
HP1b binding inh = blocks HP1-beta chromodomain binding to methylated histone tails. Potency, µM (titrated, usually from 114 µM), inactives show at the highest dose activity change, negative = inhibition, hits mostly inhibitors. AlphaScreen HP1-beta / biotin-H3K9me3 peptide binding. P83916. actives 0.56% (n = 390,000); also: nearly all actives have a fitted effect of over 70% in size
Target sequence (P83916 whole entry, looked up): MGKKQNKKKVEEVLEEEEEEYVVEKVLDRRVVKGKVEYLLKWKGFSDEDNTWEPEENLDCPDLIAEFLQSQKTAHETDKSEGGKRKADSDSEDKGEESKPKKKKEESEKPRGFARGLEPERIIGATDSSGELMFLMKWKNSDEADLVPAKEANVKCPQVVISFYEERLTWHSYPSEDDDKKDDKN
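HP1-beta protein (50 nM final) preincubated 30 min at room temperature with biotinylated H3(1-18)K9me3 peptide (50 nM) in PBS pH 7.4, 0.01% Tween-20, then compound added for 30 min. AlphaScreen streptavidin donor/nickel chelate acceptor beads (10 ug/mL final), 30 min dark, luminescence read.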
L3MBTL1 block = L3MBTL1 (human) inhibition; AID 485360; Potency, µM (highest dose often 57.1 µM), for the others: at the top dose activity, negative = inhibition, most hits filed as inhibitors; actives 0.66% (n = 230,000); Q9Y468; AlphaScreen L3MBTL1–H3K9me1 peptide binding; also: % is scaled to controls: 0 for no effect and ±100 for the full control effect; nearly all actives have a fitted effect of over 60% in size
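First, the protein-peptide complex forms for 30 min at room temperature (L3MBTL1 50 nM, biotinylated H3K9me1 peptide 75 nM). Next, compounds are pin-transferred and incubated 30 min. Finally, AlphaScreen beads are added and read after 30 min.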
JMJD2A Tudor = blocks the human JMJD2A Tudor domain; AID 504339; Potency, µM (titrated, usually from 114 µM), for inactives: at the highest dose activity change, negative = inhibition, usual class: inhibitors; AlphaScreen JMJD2A-Tudor / H3K4me3 peptide binding; actives 4.4% (n = 390,000); O75164; also: % is scaled to controls: 0 for no effect and ±100 for the full control effect; nearly all actives have a fitted effect of over 50% in size
Starred values were filed as active, the others as inactive; ? = inconclusive; / = no result shown; [ ] = remark or other dose. Sampled rows, rich in hits. Any-hit rate of the full collection: about 12%. Calls follow the shape of the dose curve; as a rule, active = well fitted curve in the direction sought with a large enough effect; inconclusive = small, poorly fitted or top-dose-only effect, or another doubt; inactive = no such curve, though single readings can be large; an effect the other way counts as inactive or inconclusive. Potency is read from the fitted curve at half-maximal effect.

SMILES | BAZ2B inh | G9a inh | Sfp inh | HP1b binding inh | L3MBTL1 block | JMJD2A Tudor
Cc1nnc(NC(=O)CSc2nnc(-c3ccoc3C)n2CC(C)C)s1 | 63% | 26%[12.7 µM] | ? | -6% | 37% | 50µM*
N=C1S/C(=C\c2ccc(-c3ccccc3C(=O)O)o2)C(=O)N1c1ccc2c(c1)OCO2 | 20µM* | 3.5µM* | ? | 28µM* | / | 22µM*
Cc1ccc2cc(COC(=O)c3ccncc3)c(=O)[nH]c2c1 | 12% | 50µM* | -9% | 8% | 11% | -14%
Cc1cccc(-c2nc(S(=O)(=O)c3ccc(F)cc3)c(N3CCN(c4ccccc4)CC3)o2)c1 | ? | -5%[59 µM] | / | -18% | / | ?
CCOc1cccc(/C=N/N=C/c2cccc(OCC)c2O)c1O | -2% | 21% | -18% | 17% | / | -3%
CC(=O)c1ccc(C(=O)N(Cc2cccnc2)c2nc3c(Cl)cccc3s2)cc1 | ? | -17%[59 µM] | / | 17% | / | -33%
CCOc1ccc(CN2CCN(C(=O)c3ccccc3)CC2)cc1 | ? | ? | -23% | ? | -1% | -13%[11.4 µM]
CN1c2ccccc2C(C)(C)[C@]12C=Cc1cc(O)ccc1O2 | 40µM* | ? | -15% | ? | / | 56µM*
CCOC(=O)C1CCCN(c2nc3c(S(=O)(=O)c4ccc(C)c(C)c4)nnn3c3ccc(Cl)cc23)C1 (stereo not given) | 5% | 33%[59 µM] | / | 74% | / | 14%
O=c1c2cc([N+](=O)[O-])ccc2nc2n1CCCC2 | -5% | 11% | -4% | -1% | / | -18%
Clc1cccc(C2Nc3cccc4cccc(c34)N2)c1 | ? | / | -28% | ? | -20% | ?
CCOc1ccc(CCNC(=O)c2ccc3c(c2)c(C)c(C)n3Cc2ccccc2)cc1OCC | ? | -31%[59 µM] | / | 3% | / | ?
O=C(Nc1ccccc1-c1nc2ccccc2s1)c1ccc(F)cc1 | 50µM* | 5%[59 µM] | / | 39% | / | 8%
CCN(CC)c1nn2c(=O)c(C(=O)NCc3cccc(C)c3)cnc2s1 | -14% | 7%[59 µM] | / | ? | / | -11%
COc1ccc(OC)c(CNC(=O)Nc2cn(CC(C)C)c(=O)c3ccccc23)c1 | 2%[57.1 µM] | ? | / | 2% | / | ?
CCC[C@@H]1C[C@@H](C(=O)N[C@@H]([C@H]2O[C@H](SC)[C@H](O)[C@@H](O)[C@H]2O)[C@@H](C)O)N(C)C1 | / | -24%[59 µM] | -3% | / | / | /
CCOc1cccc(CC(=O)N2CCc3c([nH]c4ccccc34)C2c2ccccc2)c1OCC (stereo not given) | ? | -41%[59 µM] | / | -9%[57 µM] | / | ?
Cc1ccc(NC(=O)C2CCCN(c3ncnc4onc(C)c34)C2)cc1Cl (stereo not given) | 50%[57.1 µM] | -1%[59 µM] | / | 60% | / | -8%
C=C(C)CCC(C)N1CCC(n2nccc2NC(=O)CCCc2ccccc2)CC1 (stereo not given) | -15% | 79µM* | 9% | 14% | / | -13%
CCc1cccc(C)c1Nc1c(-c2ccc(N(C)C)cc2)nc2cnccn12 | 16µM* | 18µM* | / | ? | / | 40µM*
COc1cc(C(CC(=O)N2CCCC2)c2c(OC)cc(OC)c3c(-c4ccccc4)cc(=O)oc23)cc(OC)c1OC (stereo not given) | 50µM* | 7%[12.7 µM] | -25% | -13% | / | 56µM*
O=C(Oc1ccc(C(=S)N2CCOCC2)cc1Br)c1ccccc1F | -33% | 10µM* | 22µM* | ? | -9% | -30%
C=CCc1ccc(OCCCN2CCCC(C)C2)c(OC)c1 (stereo not given) | 79µM* | 7.1µM* | ? | -25% | / | 3.5µM*
NC(=O)c1ccc(SCC(=O)OCC(=O)N2CCCC2=O)c([N+](=O)[O-])c1 | 5% | 50µM* | / | 14% | -3% | -10%
O=C(NC(=S)Nc1cccnc1)c1cccc(Br)c1 | -16% | 35µM* | 2% | -19% | / | -19%
COc1ccc2c(C)cc(SCC(=O)Nc3ccc(Cl)cn3)nc2c1 | -25% | 13µM* | -17% | -11% | ? | -25%

Compound activity from PubChem.
